HepG2 viability: qHTS for Inhibitors of TGF-b: Cytotox Counterscreen; HepG2 CAGA-GFP viability, ATP luminescence, 18 h; Potency, µM (top dose mostly 46.1 µM), for inactives: at the top dose activity change, negative = cytotoxicity, usual class: cytotoxic; hit rate 0.76% among 410,000; AID 588856, 2011
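CellTiter-Glo luminescence gave cytotoxicity after 18 hours at 37 degrees C. The cells were HepG2 CAGA-GFP in 1% FBS DMEM, stimulated with 500 pg/mL TGF-beta after compound addition. %Activity was normalised to no-cell wells (complete cell-killing) and DMSO (no toxicity), and curves were fitted and classified.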
TDP1 cell noCPT: qHTS for Inhibitors of human tyrosyl-DNA phosphodiesterase 1 (TDP1): qHTS in cells in absence of CPT | hit rate 15% among 420,000 | Potency, µM (doses to about 46.2 µM), for inactives: at the top dose activity change, negative = growth inhibition, most hits filed as inhibitors | AID 686978, 2013 | DT40 Tdp1-/- hTDP1 cells, no CPT, ATP luminescence, 48 h; also: % is scaled to controls: 0 for no effect and ±100 for the full control effect; nearly all actives have a fitted effect of over 55% in size
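Luminescent ATP content (CellTiter-Glo) served as the growth readout. Knockout chicken DT40 cells expressing human TDP1 were exposed to compounds without camptothecin for a minimum 48 hr at 37 °C.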
HT1080NT lethal: qHTS for induction of synthetic lethality in tumor cells producing 2HG: qHTS for the HT-1080-NT fibrosarcoma cell line; HT-1080-NT fibrosarcoma viability, CellTiter-Glo ATP luminescence, 48 h; Potency, µM (highest dose often 46.1 µM), without a hit: top-dose activity, negative = less viability, usual class: cytotoxic; hit rate 1.6% among 360,000; AID 686970, 2013;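 also: NT is the 2HG producing partner of a matched IDH1 knockdown line; 0% = DMSO-treated cells and -100% = media-only wells without cells; nearly all actives have a fitted effect of over 55% in size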
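Fibrosarcoma NT cells, 750 per well in 5% FBS RPMI, were exposed to compound for 48 hours. Viability: CellTiter-Glo luminescence.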
DT40 TDP1 CPT: qHTS for Inhibitors of human tyrosyl-DNA phosphodiesterase 1 (TDP1): qHTS in cells in presence of CPT; chicken DT40 Tdp1-/-;hTDP1 cells + 20 nM CPT, ATP luminescence, 48 h; Potency, µM (top dose mostly 46.2 µM), for the others: at the highest dose activity change, negative = growth inhibition, actives largely listed as inhibitors; hit rate 12% among 420,000; also: % is scaled to controls: 0 for no effect and ±100 for the full control effect; nearly all actives have a fitted effect of over 55% in size
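Cell growth measured by CellTiter-Glo luminescence after a minimum 48 h, 37 C compound exposure with 20 nM CPT in Tdp1-knockout DT40 cells stably expressing hTDP1, seeded 400/well; qHTS titration format.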
TGFb inhibitor: qHTS for Inhibitors of TGF-b. HepG2 CAGA-GFP TGF-b/SMAD3 reporter, GFP fluorescence, 18 h; TGF-beta stimulated, 500 pg/mL final. Potency, µM (top dose mostly 46.1 µM), for the others: top-dose activity, negative = inhibition, hits mostly inhibitors. hit rate 1.2% among 410,000; also: % is scaled to controls: 0 for no effect and ±100 for the full control effect; nearly all actives have a fitted effect of over 65% in size
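Inhibition of TGF-beta-driven CAGA-GFP reporter expression in HEPG2 cells is measured by cellular GFP fluorescence after 18 h stimulation with 500 pg/mL recombinant TGF-beta in 1% FBS medium at 37 degrees C.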
HT1080 IDH1KD tx: qHTS for induction of synthetic lethality in tumor cells producing 2HG: qHTS for the HT-1080-IDH1KD cell line | HT-1080 IDH1 knockdown viability, ATP luminescence, 48 h | Potency, µM (titrated, usually from 46.1 µM), inactives show top-dose activity, negative = toxicity, actives largely listed as cytotoxic | hit rate 2% among 360,000 | AID 686971, 2013;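 also: 0% = DMSO wells and -100% = cell-free medium wells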
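IDH1KD HT-1080 cells, 750/well, RPMI + 5% FBS; compound pinned after 2 h settling; 48 h, 37 °C; CellTiter-Glo luminescence; % activity normalised to DMSO and no-cell wells; curves fitted, classed by r2 and efficacy.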
An asterisk follows results filed as active; ? = inconclusive; nt = no result given; [ ] = dose if it differs, or a comment. The list is not random: actives were taken first. Their share in the collection is about 17%. Calls follow the shape of the dose curve; as a rule, active = well fitted curve in the direction sought with a large enough effect; inconclusive = small, poorly fitted or top-dose-only effect, or another doubt; inactive = no such curve, though single readings can be large; an effect the other way counts as inactive or inconclusive. Potency is read from the fitted curve at half-maximal effect.

SMILES | HepG2 viability | TDP1 cell noCPT | HT1080NT lethal | DT40 TDP1 CPT | TGFb inhibitor | HT1080 IDH1KD tx
Cc1onc(-c2ccccc2Cl)c1C(=O)Nc1ccccc1O | -13.0% | 18.4µM* | -1.0% | ? | -29.6% | -0.9%
Cc1cccc(-c2c3c(=O)n(C)c(=O)n(C)c3cn2-c2ccccc2O)c1 | -5.0% | -22.2% | -18.8% | ? | 0.0% | -17.0%
Cc1cccc(C)c1NC1=NCCCCC1 | 4.6% | -0.4% | 9.7% | 0.1% | -30.2% | 9.7%
CN(C)c1ccc(/C=C/c2c3ccccc3cc[n+]2[O-])cc1 | -8.5% | ? | nt | ? | 2.9% | nt
O=C(COc1cccc(Cl)c1)Nc1nc(-c2ccc(S(=O)(=O)N3CCOCC3)cc2)cs1 | 1.2% | 11.6µM* | -1.9% | 20.6µM* | 14.1% | -5.0%
O=C(CN1CCN(C(c2ccccc2)c2ccccc2)CC1)NC(=O)NCc1ccco1 | -22.9% | ? | -12.5% | 20.6µM* | 0.0% | -25.8%
Cn1cc(CNC2CCN(c3cccc(NC(=O)c4cccnc4)c3)CC2)cn1 | nt | -1.8% | nt | 6.6%[9.04 µM] | nt | nt
CCOC(=O)[C@H]1[C@H]2COc3ccc(Cl)cc3[C@@H]2N2C(=O)c3cc(F)ccc3NC(=O)[C@@]12C | -14.7% | ? | -14.4% | ? | -0.7% | -11.3%
Cc1ccc(CS(=O)Cc2ccc(C(=O)N3CCN(c4ccc(F)cc4)CC3)o2)cc1 (configuration not stated) | -8.4% | ? | -7.3% | ? | ? | -1.2%
Cc1ccc2nc(-c3ccc(F)cc3)c(NC(C)(C)CC(C)(C)C)n2c1 | -11.5% | 8.2µM* | nt | 16.4µM* | 0.9% | nt
Cc1ccccc1Nc1c(-c2ccccc2)nc2cccc(C)n12 | -36.9% | 3.16µM* | ? | ? | -20.7% | -23.9%
Cc1cccc(NC(=O)c2sc3nc4n(c(=O)c3c2C)N=C(c2ccc(F)cc2)CS4)c1C | -14.2% | ? | nt | ? | -2.2% | nt
O=C(c1cccc(N2CCNC2=O)c1)N1CCCC(Nc2cccc(F)c2)C1 (configuration not stated) | -27.8% | -12.5% | 0.0% | -15.8% | -15.6% | -1.3%
COc1ccc(C2NC(=O)c3ccccc3N2)c(OC)c1OC (configuration not stated) | -10.3% | ? | -16.1% | ? | 0.4% | ?
C[C@@H]1[C@H](c2ccccc2)OCCS(=O)(=O)N1Cc1ccc(Cl)cc1 | -0.1% | 10µM* | nt | 11.2µM* | ? | nt
CCOc1cc(CN2CCN(C(=O)c3cccc4ccccc34)CC2)ccc1OC | -15.7% | -28.6% | -10.2% | ? | ? | -5.7%
CC(=O)OCCn1c2nc(=O)[nH]c(=O)c-2nc2cc(C)c(C)cc21 | -65.3% | ? | -3.2% | ? | ? | -0.2%
O=C(Nc1ccc(N2CCOCC2)cc1)c1ccc(COc2ccccc2)cc1 | -4.5% | -8.3% | -3.4% | -5.4% | 21.3% | 2.1%
COc1ccc(C)cc1NC(=O)c1cc(S(=O)(=O)NCCC2=CCCCC2)ccc1F | 0.8% | ? | nt | 20.6µM* | -15.0% | nt
CN(c1cccc(NC(=O)CSc2ccc(Cl)cc2)c1)S(C)(=O)=O | -32.2% | 11.2µM* | ? | 10µM* | 0.6% | ?
Cc1onc(-c2ccccc2Cl)c1C(=O)OCn1nnc2ccccc2c1=O | -18.6% | 15.8µM* | 5.8% | 18.4µM* | -16.4% | -9.2%
CCC1CCc2nc3sc(C(=O)Nc4ccc(F)c(F)c4)c(N)c3cc2C1 (configuration not stated) | -10.2% | -19.8% | nt | -19.2% | -36.0% | nt
CCc1ccc(NS(=O)(=O)c2ccc3[nH]cc(C(=O)NCc4ccc(C)cc4)c(=O)c3c2)cc1 | 20µM* | ? | nt | ? | ? | nt
COc1ccc(N2CCN(C(=O)Cc3ccc(Cl)cc3)CC2)cc1 | -25.8% | ? | -7.5% | -18.7% | -10.5% | -0.1%
CCCn1c(=O)c(C(=O)N/N=C/c2ccccc2F)c(O)c2ccccc21 | 4.1% | 19.6% | 29.8% | 17.1% | 6.5% | 15.7%
SMILES | HepG2 viability | TDP1 cell noCPT | HT1080NT lethal | DT40 TDP1 CPT | TGFb inhibitor | HT1080 IDH1KD tx
Cc1ccc(NS(=O)(=O)c2ccc3[nH]c4c(c3c2)CCCCCC4)cc1Cl | 12.6µM* | ? | nt | ? | 11.2µM* | nt
CC(C)(C)NC(=O)NC(=O)CN1CCN(C(c2ccccc2)c2ccccc2)CC1 | -4.4% | ? | 12.3% | 9.2µM* | 2.6% | 4.5%
CCOC(=O)Cn1cc(/C=C/[N+](=O)[O-])c2ccccc21 | -72.1% | 23.1µM* | ? | 14.6µM* | 15.8µM* | ?
Cc1ccc(N2C(=O)C(CN3CCCC3)C2c2ccccc2)cc1 (configuration not stated) | -11.1% | 23.1µM* | -19.3% | 20.6µM* | 1.2% | -22.5%
COCCN1C(=O)c2[nH]nc(-c3ccccc3O)c2C1c1ccc(Cl)c(Cl)c1 (configuration not stated) | -108.4% | 9.2µM* | nt | 18.4µM* | ? | nt
Cc1sc2nc(COC(=O)c3ccc(O)cc3)[nH]c(=O)c2c1C | 5.3% | 18.4µM* | 3.9% | ? | -1.1% | 0.0%
CCOc1ccccc1NC(=O)Cn1c(=O)ccc2cc(S(=O)(=O)N3CCC(C)CC3)ccc21 | -7.4% | 25.9µM* | nt | ? | ? | nt
COc1ccc(Cc2nc3ccccc3[nH]2)cc1OC | 8.5% | -28.1% | -2.1% | -16.0% | 4.2% | -9.8%
Cc1ccc(Cl)cc1N(CC(=O)NC(C)c1ccccc1)S(C)(=O)=O (configuration not stated) | -9.3% | -13.2% | ? | -5.9% | 12.9% | 4.4%
CC(C)Oc1ccc(F)cc1-c1cc(C(=O)N2CCc3ccccc3C2)[nH]n1 | -33.0% | ? | -19.0% | ? | 14.1µM* | -22.2%
COc1c(C)cc(C(O)c2ncc(-c3ccccc3F)[nH]2)cc1C (configuration not stated) | -13.6% | ? | ? | ? | -14.6% | ?
O=C(CCl)Nc1c(C(=O)Nc2ccc3c(c2)OCCO3)oc2ccccc12 | 15.8µM* | 10.3µM* | ? | 5.17µM* | ? | ?
Cc1ccc2cc(CN(CCc3ccccc3)C(=S)NCCCN(C)C)c(=O)[nH]c2c1 | -88.6% | 25.9µM* | 25.9µM* | ? | ? | ?

Screens (PubChem BioAssay)
